# SRC3 TRFRET art: flags TR-FRET format artefacts in PPARgamma SRC-3 recruitment agonist screen; TR-FRET ratio at 8 µM; 99,000 compounds, 0.39% hits; TR-FRET artefact counter-screen, PPARgamma/SRC-3 format; hits give high values
# SRC1 TRFRET art: TR-FRET artefact, counter-screen to PPARgamma/SRC-1 agonist assay; TR-FRET detection artefact counter-screen, emission ratio; hits give high values; 99,000 compounds, 0.34% hits; AID 1051; TR-FRET ratio at 8 µM; in the data active means TR-FRET ratio above about 2300
# PPARg SRC1 recr: PPARgamma-driven SRC-1 recruitment agonism; AID 631; P37231; PPARgamma-SRC-1 coactivator recruitment biochemical assay; 200,000 compounds, 0.41% hits; activation, % at 8 µM; in the data active means activation above about 19%;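 further: 0% = DMSO and 100% = reference agonist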
# Target sequence (P37231 whole entry, looked up): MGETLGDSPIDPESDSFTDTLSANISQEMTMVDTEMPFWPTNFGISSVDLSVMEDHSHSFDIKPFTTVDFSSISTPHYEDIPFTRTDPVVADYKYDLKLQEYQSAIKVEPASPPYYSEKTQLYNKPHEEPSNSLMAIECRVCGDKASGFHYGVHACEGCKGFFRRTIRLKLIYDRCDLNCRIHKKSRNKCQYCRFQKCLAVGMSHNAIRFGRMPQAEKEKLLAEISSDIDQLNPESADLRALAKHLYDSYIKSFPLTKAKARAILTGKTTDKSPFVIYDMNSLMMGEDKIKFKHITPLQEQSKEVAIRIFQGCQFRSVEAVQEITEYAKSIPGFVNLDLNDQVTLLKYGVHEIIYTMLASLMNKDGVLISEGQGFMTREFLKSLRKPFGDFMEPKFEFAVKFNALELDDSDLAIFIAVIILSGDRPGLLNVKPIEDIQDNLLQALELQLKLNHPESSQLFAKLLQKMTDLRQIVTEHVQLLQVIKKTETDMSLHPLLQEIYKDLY
# PPARg SRC2 recr: agonists of SRC-2 recruitment by human PPARgamma; PPARgamma LBD-SRC-2 recruitment, biochemical; 200,000 compounds, 0.34% hits; activation, % at 8 µM; P37231; in the data active means activation above about 22%;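 further: 0% = vehicle and 100% = reference agonist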
# TR-FRET SRC-2 ct: counter-screen for PPARgamma SRC-2 recruitment agonists: TR-FRET artefact; hits give high values; TR-FRET ratio at 8 µM; 200,000 compounds, 0.4% hits
# PPARg SRC-3 ag: promotes SRC-3 coactivator recruitment by human PPARgamma. P37231. biochemical PPARgamma/SRC-3 coactivator recruitment assay. activation, % at 8 µM. 200,000 compounds, 0.26% hits. AID 731; in the data active means activation above about 23%;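 further: 0% = DMSO and 100% = reference agonist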
# Numbers without * were called inactive; · = no result given. An excerpt weighted towards active compounds, which were near 0.9% of everything screened. Unless noted, no stated cut-off is given here; in the data, active means TR-FRET ratio above about 2000; inactive means the rest.
SMILES,SRC3 TRFRET art,SRC1 TRFRET art,PPARg SRC1 recr,PPARg SRC2 recr,TR-FRET SRC-2 ct,PPARg SRC-3 ag
O=c1c2ccccc2nc(-c2ccccc2)n1CCCN1CCOCC1,·,·,19*,2,1680,5
CC(C)C1CC(C(F)(F)F)n2nc(C(=O)O)cc2N1 (stereo not given),1729,1719,5,17,2157*,2
O=C(CCCCCn1c(=S)[nH]c2ccc(N3CCOCC3)cc2c1=O)NCc1ccc2c(c1)OCO2,3424*,1919,3,6,1663,13
CC(=O)c1c(N2CCN(c3ccc(F)cc3)CC2)nc(=S)n(Cc2ccccc2)c1C,2117*,1739,6,2,1479,4
CCOc1ccc(NC(=S)Nc2ccc3nsnc3c2)cc1,2027,2443*,15,9,1676,13
O=C(c1ccccc1)c1cnc(-c2ccc(Cl)cc2)s1,·,·,29*,-6,1816,-1
Cc1ccc2nc(-c3ccc(NC(=S)NCCC(C)C)cc3)sc2c1,·,·,14,41*,1682,21
Cc1ccc(OC(C)C(=O)N/N=C/c2ccccn2)cc1 (stereo not given),1786,1825,8,0,1539,4
O=C(CCC(=O)Nc1ccccc1)NNS(=O)(=O)c1ccccc1[N+](=O)[O-],1422,1705,-7,2,1335,1
CC1CCCCN1C(=O)Nc1cccc(C(F)(F)F)c1 (stereo not given),1831,2319*,13,5,1781,6
O=C(c1ccc(Br)cc1)c1sc(N2CCOCC2)nc1-c1ccccc1,2783*,2046,15,15,1756,10
Cc1ccc(-c2cc(-c3ccccc3)c(C#N)c(Br)n2)cc1,1644,3299*,56*,-2,1632,-1
Cc1ccccc1-n1c(-c2ccco2)n[nH]c1=S,1585,1909,8,27*,1756,7
COc1ccc(CC(=O)Nc2nc(-c3cc(OC)ccc3OC)cs2)cc1,1551,1968,0,2,1470,4
Cc1nnc(NC(=O)c2nn(CC(C)C)c(=O)c3ccccc23)s1,1608,2336*,4,-5,1528,0
CN=C1CC(SC)=C1c1ccc(C)cc1,·,·,10,24*,1559,-2
[O-]/C(=C(\C(=S)Nc1ccccc1F)[n+]1ccccc1)c1ccc(-c2ccccc2)cc1,1857,2348*,1,9,1913,1
CC(=O)N1N=C(c2cccs2)CC1c1ccc(C)o1 (stereo not given),1805,2339*,11,4,1750,1
COc1cc(-c2nc3ccccn3c2/N=C/c2cccc(OC)c2O)ccc1O,1752,2128,7,17,2175*,8
Cc1ccc(S(=O)(=O)N2CCC(NC(=O)OC(C)C)CC2)cc1,1382,1739,0,-7,1443,-2
CCn1c(CC(=O)Nc2ccccc2)n[nH]c1=S,1742,1833,7,3,1543,2
C=CCn1c(Cc2cccs2)nnc1SCC(=O)c1ccc(F)cc1,·,·,21*,6,1726,3
CCOC(=O)C1C(=O)C=C(c2ccc(C)cc2)CC1c1ccccc1 (stereo not given),1705,2102,8,11,2001*,0
COc1ccc(C2CC(c3ccccc3)=NN2C(=O)COC(=O)c2ccc(Cl)nc2)cc1 (stereo not given),1806,1893,13,2,1555,0
O=C(O)c1ccc2c3c(cccc13)C(=O)N(c1ccccc1)C2=O,1701,1776,5,-4,1684,-5
SMILES,SRC3 TRFRET art,SRC1 TRFRET art,PPARg SRC1 recr,PPARg SRC2 recr,TR-FRET SRC-2 ct,PPARg SRC-3 ag
CCN(CCO)C(=O)CC1C(=O)NCCN1Cc1c(F)cccc1Cl (stereo not given),1706,1668,9,4,1678,-4
CCCCc1cc(=O)oc2cc(C)cc(O)c12,·,·,7,14,1941,17
O=C1Nc2ccc(Cl)cc2[C@@](C#CC2CC2)(C(F)(F)F)O1,1607,1719,4,4,1445,6
CCOC(=O)c1c(NC(=O)Cc2cccs2)sc(C(=O)NC2CCCCC2)c1C,·,·,8,3,1698,4
Cc1ccc(-c2nnn(CC(=O)N(c3ccc4c(c3)OCCO4)C(C(=O)NCC3CCCO3)c3ccc(F)cc3)n2)o1 (stereo not given),1544,1563,-3,6,1571,0
COc1ccc(-c2sc(NC(C)=O)nc2-c2ccccc2)cc1,1517,1702,4,-3,1610,5
C=CCN(CC=C)Cc1c(O)ccc2c1oc(=O)c1ccccc12,·,·,21*,20,1879,20
Cc1ccc2nc(-c3ccc(SCC(=O)O)nc3)[nH]c2c1,·,·,11,7,1849,12
O=[N+]([O-])c1ccc(/C=C2\CCC(C3=CCCC3)=C2N2CCOCC2)cc1,1568,1864,-2,-1,1468,2
COc1ccc(/C=C\C(=O)NCc2ccc3c(c2)cc(C)n3C)cc1OC,2112*,1954,12,0,1597,5
COC(=O)c1oc2ccccc2c1NC(=O)/C=C/C(=O)O,1514,1804,7,7,1543,5
CCOC(=O)c1sc(NC(=O)CSc2nnc(C(C)C)n2C)nc1C,·,·,3,1,1699,13
Brc1ccc(-c2csc(N/N=C/c3ccco3)n2)cc1,1608,1707,3,22*,1757,1
COc1ccc(C2CC(c3ccccc3)=NN2C(=O)COC(=O)c2cc(S(=O)(=O)N3CCOCC3)ccc2F)cc1 (stereo not given),2106*,2247,16,5,2124*,4
NNC(=O)c1ccc(CN2CCCCC2)o1,1623,1778,2,-4,1284,-2
O=C(CSc1ccc(-c2nc3ccccc3[nH]2)cn1)Nc1ccc(S(=O)(=O)N2CCCC2)cc1,2021,1936,-1,5,1868,1
c1csc(CNc2ccc3c(c2)OCCO3)c1,1463,1796,-3,12,1372,4
CCOC(=O)C1(CCOC)CCN(Cc2ccc(C3CCCCO3)s2)CC1 (stereo not given),1527,1694,-1,-7,1398,-3
COc1ccccc1OCC(=O)Nc1nc(-c2ccc(S(=O)(=O)N3CCOCC3)cc2)cs1,·,·,-2,1,2294*,-10
COc1ccc(C2(C(=O)Nc3ccc(C)c(C)c3)CCOCC2)cc1,1624,1722,1,-2,1451,2
N#Cc1ccccc1NC(=O)c1ccccc1OCC(=O)Nc1ccc2c(c1)oc1ccccc12,·,·,3,13,2662*,5
CCc1nc(SCc2ccc(F)cc2)[nH]c(=O)c1C#N,·,·,-2,57*,2794*,0
CC(OC(=O)c1cc2sccc2n1C)C(=O)NCc1cccs1 (stereo not given),·,·,24*,1,1517,8
O=C(COC(=O)C1CCN(S(=O)(=O)c2cccs2)CC1)c1ccc2c(c1)OCCO2,·,·,-6,-7,2115*,-11
C=CCNC(=S)NN=C1CCCCCCC1,1395,1406,2,-4,1384,-3
CC(C)NC(=O)NC(=O)CSc1ccccc1F,3589*,1782,-2,-4,1669,38*

# Screening results as filed in PubChem BioAssay.
